Values without a mark were called inactive. No rule for the calls is given here.

The target in this experiment is Pantothenate synthetase (Mycobacterium tuberculosis (strain ATCC 25618 / H37Rv)) (UniProt P9WIL5). The experiment can be described thus: Recombinant Mtb pantothenate synthetase (PanC) inhibitors, coupled enzyme, confirmatory (AID 375).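 Also: 0% = full reaction with vehicle and 100% = no enzyme background.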 The conditions noted are these: coupled enzyme assay; at 10 µM, stronger effect = higher value.
Chain of Pantothenate synthetase (Mycobacterium tuberculosis (strain ATCC 25618 / H37Rv)) (P9WIL5 whole entry, looked up): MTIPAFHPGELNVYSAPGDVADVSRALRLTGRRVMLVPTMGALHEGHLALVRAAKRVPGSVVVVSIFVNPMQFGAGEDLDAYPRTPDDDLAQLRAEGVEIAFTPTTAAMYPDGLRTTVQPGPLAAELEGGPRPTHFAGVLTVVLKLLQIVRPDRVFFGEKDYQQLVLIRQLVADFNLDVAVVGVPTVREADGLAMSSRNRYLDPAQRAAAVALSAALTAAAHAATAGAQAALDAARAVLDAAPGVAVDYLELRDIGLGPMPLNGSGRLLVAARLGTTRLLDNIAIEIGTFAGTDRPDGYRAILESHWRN
As to `CC(C(=O)O)c1ccc(-c2ccccc2)c(F)c1` (stereo not given), the inhibition is 0%.
The value for `CCCOc1ccc(/C(O)=C2/C(=O)C(=O)N(CCCOC)C2c2ccncc2)cc1` (stereo not given) was 4%; that for `CC(C)Sc1nc(N2CCCC2)c2c(c1C#N)CC(C)(C)OC2` was 0%; that for `Cn1nnnc1SCC(=O)NCc1ccco1` was 5%.
On to `Cc1ccc(CCNC(=O)C2CCC(=O)N2C2CCCC2)cc1` (stereo not given), for which the inhibition is 0%.
For the molecule `O=C(CSCc1cccs1)N1CCCC1`, the inhibition was 3%.
On to `CCOc1ccc(NC(=O)CN2C(=O)C3CCCN3C2=O)cc1` (stereo not given), for which the inhibition was 0%.
The value for `COc1ccc2nc(N3CCC(C)CC3)c(C#N)cc2c1` was 7%.
The result for `Nc1nc2sc3c(c2c(=O)s1)CCCC3` reads 0%; that for `O=C(O)CCNc1nc(-c2ccccc2)nc2ccccc12`, 3%.
In the case of `Cn1c(=O)[nH]c(=O)c2[nH]c(CN3CCN(C(=O)c4ccco4)CC3)nc21`, the inhibition was 0%.
As to `CCS(=O)(=O)c1nc2ccccc2n1CC(=O)N1CCCCC1`, the inhibition is 6%.
The value for `FC(F)(F)c1cc(-c2ccccc2)nc(N2CCCCC2)n1` was 2%.
The value for `Cc1cc(=O)[nH]c(S/C=C/c2ccccc2)n1` was 0%.
The value for `Cc1cc(C)n(Cc2nc3ccccc3n2C)n1` was 0%; that for `CCCn1c(SCC(=O)Nc2cc(C)on2)nc2c1c(=O)n(C)c(=O)n2C` was 0%; that for `COc1ccc(C2c3c(oc4ccccc4c3=O)C(=O)N2c2ccc(C)cn2)cc1OC` (stereo not given) was 0%.
As to `Cc1cc(C)n(CC2CC(=O)N(c3ccc(Cl)c(Cl)c3)C2=O)n1` (stereo not given), the inhibition is 0%.
The value for `O=C(c1ccc(Cl)s1)N1CCN(c2nc3ccccc3s2)CC1` was 6%.
The result for `c1ccc(-c2nnc(CSc3nncs3)o2)cc1` reads 0%; that for `O=C(NCc1cccnc1)C1c2ccccc2C(=O)N1Cc1ccco1` (stereo not given), 1%; that for `CCOC(=O)C1=C(C)NC(=O)NC1c1ccc(OCCO)c(OC)c1` (stereo not given), 0%.
The value for `COc1ccccc1N1C(=O)CCC1(C#N)c1ccccc1` (stereo not given) was 0%.
`Cc1ccc2nc(/C(C#N)=N/O)[nH]c2c1`: the inhibition is 10%.
The value for `COC(=O)c1sc(S(=O)(=O)NCc2cccs2)c(C(=O)OC)c1C` was 0%; that for `COc1cccc(-c2nnc(SCC(=O)N3CCCc4ccccc43)o2)c1` was 0%.
The result for `COc1cc(Cn2c(C(=O)O)cc3sccc32)cc(OC)c1OC` reads 0%; that for `CCOC(=O)CS(=O)(=O)c1nc(-c2ccccc2)cc(C(F)(F)F)n1`, 3%; that for `COc1ccc(S(=O)(=O)Nc2ccc3c(c2)OCO3)cc1Cl`, 5%.
The result for `Nc1nnnn1/N=C/c1ccccn1` reads 0%; that for `Nc1cccc(C(=O)O)c1`, 0%.
`CCCCn1nnnc1SCC(=O)N1CCN(C(=O)c2ccco2)CC1`: the inhibition is 0%.
The result for `CCOc1ccc2c(c1)n(CO)c(=S)n2CO` reads 0%; that for `CCCCn1c(CN2CCN(c3ccc(F)cc3)CC2)nc2c1c(=O)n(C)c(=O)n2C`, 2%; that for `O=C(OCC(=O)c1ccccc1Br)c1ccccn1`, 3%.
The result for `Brc1ccc(-c2csc(/N=C/N3CCOCC3)n2)cc1` reads 3%; that for `Cc1nc(NC2=NCN(CC3CCCO3)CN2)nc2ccccc12` (stereo not given), 0%.
The value for `CC(=O)c1ccc(NC(=O)CCc2c(C)nc3ncnn3c2C)cc1` was 4%; that for `CCOC(=O)c1cc(CC)sc1NC(=O)CCC(=O)O` was 2%; that for `CCOC(=O)c1ccccc1NC(=O)CSc1nc2c(c(=O)n(C)c(=O)n2C)n1C` was 0%.

These data come from PubChem BioAssay.
